This is an account of results in PubChem BioAssay.

Records with an inconclusive call do not appear. Calls of active or inactive are those of the source.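 The calls were made as follows, unless noted: active = binding below the plate cutoff, the plate median minus 3 SD, with a reading above zero; inconclusive = below the plate cutoff but reading exactly zero; inactive = the rest.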

Test [1] in a line: yeast TOR pathway RPL19A-GFP modulators, primary screen, cell-based, S. cerevisiae, multiplex flow cytometry (AID 1862; in the data active = percent of DMSO control GFP below about 86%;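 also: lower values mimic rapamycin by blocking the RPL19A rise seen in DMSO cells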). The following applies: S. cerevisiae RPL19A-GFP strain, flow cytometry fluorescence, 3 h; at 10 µM; stronger effect = lower value. For orientation: In flow cytometry, cells or beads pass a laser one at a time.
Test [2] is described as follows: modulators of MEP2-GFP levels in yeast, primary screen, S. cerevisiae, multiplex flow cytometry (AID 1867;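 active = GFP response, as percent of the DMSO control, above the screen-wide mean plus 3 SD, about 139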;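 also: median GFP channel fluorescence of barcode-gated MEP2-GFP cells measured by flow cytometry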). The note with it: S. cerevisiae MEP2-GFP strain, 3 h, at 10 µM, stronger effect = higher value, 100% means same as DMSO wells.
The nature of test [3]: modulators of CIT2-GFP expression in yeast, primary screen, S. cerevisiae, GFP fusion, multiplex flow cytometry (AID 1870;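 active = percent response above a set limit, the screen-wide mean plus 3 SD, cut at about 130% in these data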;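 also: barcoded CIT2-GFP strain pooled with four other GFP strains with rapamycin as positive control; median GFP fluorescence per well over plate mean of DMSO wells so 100% = DMSO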). The note with it: 3 h, at 10 µM, stronger effect = higher value.
The nature of test [4]: modulators of LAP4-GFP expression in yeast, primary screen, S. cerevisiae, multiplex flow cytometry (AID 1873;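 active = GFP signal, as percent of the solvent control, above the screen mean plus 3 SD, about 149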). The note with it: 3 h, at 10 µM, stronger effect = higher value.
The nature of test [5]: modulators of AGP1-GFP expression in yeast TOR pathway, primary screen, cell-based, multiplex flow cytometry, S. cerevisiae (AID 1887;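 active = GFP signal above the screen-wide mean plus 3 SD, that is over about 124.5% of the solvent control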;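 also: AGP1-GFP fusion strain of S. cerevisiae within a five-strain barcoded multiplex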). The following applies: 3 h, at 10 µM, stronger effect = higher value.
A short description of test [6]: inhibitors of CD8+ T cell-vesicle binding, pilot screen, LFA-1/ICAM-1 modulator project, MLPCN validation set, flow cytometry (AID 2523;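 active = response below a set limit, under 55% cells CD8-positive and vesicle-bound, and CD8 cells' 90th-percentile brightness under 279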;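 as to vesicle binding response: mean PE anti-B7-1 fluorescence of CD8+ cells relative to row control; 100% = QL9-loaded vesicles with DMSO vehicle in the same plate row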). The note with it: 2C mouse CD8+ T cells, at 7 µM, stronger effect = lower value; double positive events: measured here: CD8+/vesicle+ event percentage.
In test [7] the target is Integrin beta-1 (Homo sapiens) + Integrin alpha-4 (Homo sapiens) (UniProt P13612+P05556). Nature of the test: inhibition of HUTS-21 binding to VLA-4, pilot screen, VLA-4 allosteric modulator project, U937 cells, HUTS-21 mAb, flow cytometry, validation set (AID 2674;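 active = inhibition above 50%, about 3 SD of the validation set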;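 also: antibody binding induced by the VLA-4 ligand LDV present at three times its Kd; 0% = LDV ligand with antibody and no compound and 100% = antibody without LDV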). The following applies: HUTS-21 LIBS mAb binding, at 6.7 µM, stronger effect = higher value, binding induced by LDV ligand.
Sequence of Integrin beta-1 (Homo sapiens) + Integrin alpha-4 (Homo sapiens) (P05556 whole entry, looked up): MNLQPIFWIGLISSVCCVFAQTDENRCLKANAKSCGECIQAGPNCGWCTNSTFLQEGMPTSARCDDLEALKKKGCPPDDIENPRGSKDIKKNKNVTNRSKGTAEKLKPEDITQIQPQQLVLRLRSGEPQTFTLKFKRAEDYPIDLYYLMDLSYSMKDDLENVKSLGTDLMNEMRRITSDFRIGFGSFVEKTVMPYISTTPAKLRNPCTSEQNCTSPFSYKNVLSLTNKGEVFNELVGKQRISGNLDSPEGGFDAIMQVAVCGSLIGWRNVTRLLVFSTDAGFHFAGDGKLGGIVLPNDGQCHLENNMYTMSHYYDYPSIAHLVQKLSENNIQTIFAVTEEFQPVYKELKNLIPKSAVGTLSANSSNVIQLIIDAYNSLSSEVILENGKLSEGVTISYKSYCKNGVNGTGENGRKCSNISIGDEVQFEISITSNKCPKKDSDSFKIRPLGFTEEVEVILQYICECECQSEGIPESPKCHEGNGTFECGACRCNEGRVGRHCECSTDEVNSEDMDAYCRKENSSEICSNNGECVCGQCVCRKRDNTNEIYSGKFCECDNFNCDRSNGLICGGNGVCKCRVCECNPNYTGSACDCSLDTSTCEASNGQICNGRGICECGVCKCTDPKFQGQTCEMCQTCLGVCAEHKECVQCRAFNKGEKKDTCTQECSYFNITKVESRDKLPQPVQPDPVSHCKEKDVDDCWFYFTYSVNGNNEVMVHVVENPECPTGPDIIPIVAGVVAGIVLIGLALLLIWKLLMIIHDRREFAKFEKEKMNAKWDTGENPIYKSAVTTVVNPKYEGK
Sequence of Integrin beta-1 (Homo sapiens) + Integrin alpha-4 (Homo sapiens) (P13612 whole entry, looked up): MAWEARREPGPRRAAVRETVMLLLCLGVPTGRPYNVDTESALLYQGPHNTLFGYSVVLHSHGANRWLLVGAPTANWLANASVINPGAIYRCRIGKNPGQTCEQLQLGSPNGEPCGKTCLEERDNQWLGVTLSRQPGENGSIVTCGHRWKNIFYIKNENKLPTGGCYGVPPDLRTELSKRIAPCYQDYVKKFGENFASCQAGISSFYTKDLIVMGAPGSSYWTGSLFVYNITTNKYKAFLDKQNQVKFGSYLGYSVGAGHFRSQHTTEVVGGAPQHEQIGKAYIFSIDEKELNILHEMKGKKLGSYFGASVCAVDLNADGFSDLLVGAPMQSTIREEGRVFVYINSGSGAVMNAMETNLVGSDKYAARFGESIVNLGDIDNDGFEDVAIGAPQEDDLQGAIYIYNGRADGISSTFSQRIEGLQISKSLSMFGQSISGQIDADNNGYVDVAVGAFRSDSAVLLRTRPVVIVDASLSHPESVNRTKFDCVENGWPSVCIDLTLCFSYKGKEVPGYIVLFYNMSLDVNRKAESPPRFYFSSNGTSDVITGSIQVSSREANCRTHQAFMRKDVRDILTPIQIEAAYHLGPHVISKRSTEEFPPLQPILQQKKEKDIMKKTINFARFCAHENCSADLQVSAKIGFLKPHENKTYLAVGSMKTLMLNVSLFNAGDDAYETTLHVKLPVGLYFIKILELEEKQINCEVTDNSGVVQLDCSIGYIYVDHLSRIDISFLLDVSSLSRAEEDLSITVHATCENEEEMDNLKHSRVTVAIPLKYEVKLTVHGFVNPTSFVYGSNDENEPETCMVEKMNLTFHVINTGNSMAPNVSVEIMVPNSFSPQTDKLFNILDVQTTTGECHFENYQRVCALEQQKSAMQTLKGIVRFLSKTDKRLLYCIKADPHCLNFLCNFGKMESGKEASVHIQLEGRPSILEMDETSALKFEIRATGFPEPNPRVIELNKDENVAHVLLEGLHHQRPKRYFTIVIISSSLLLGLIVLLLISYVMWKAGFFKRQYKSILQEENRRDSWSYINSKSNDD

Test [8] in a line: superoxide lowering in aged yeast cells, pilot screen, validation compound set (AID 2706;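 active = superoxide response below 65% of plate, a cut near 3 SD across the whole screen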;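 also: yeast exposed to compound for one week at 30 degrees C before staining; 100% = mean of all compound wells on the same plate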). The following applies: S. cerevisiae aging, superoxide DHE fluorescence; at 10 µM; stronger effect = lower value.
Test [9] deals with Beta-adrenergic receptor kinase 1 (Homo sapiens) (UniProt P25098). Nature of the test: GRK2 binders displacing RNA aptamer, biochemical, validation, human GRK2, bead flow cytometry (AID 488806;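 active = aptamer binding inhibition above 30%, about 3 SD of noise from non-fluorescent compounds; inactive = inhibition at or below 30%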). The note with it: bead-bound GRK2, FAM-aptamer displacement, at 10 µM, stronger effect = higher value.
Sequence of Beta-adrenergic receptor kinase 1 (Homo sapiens) (P25098 whole entry, looked up): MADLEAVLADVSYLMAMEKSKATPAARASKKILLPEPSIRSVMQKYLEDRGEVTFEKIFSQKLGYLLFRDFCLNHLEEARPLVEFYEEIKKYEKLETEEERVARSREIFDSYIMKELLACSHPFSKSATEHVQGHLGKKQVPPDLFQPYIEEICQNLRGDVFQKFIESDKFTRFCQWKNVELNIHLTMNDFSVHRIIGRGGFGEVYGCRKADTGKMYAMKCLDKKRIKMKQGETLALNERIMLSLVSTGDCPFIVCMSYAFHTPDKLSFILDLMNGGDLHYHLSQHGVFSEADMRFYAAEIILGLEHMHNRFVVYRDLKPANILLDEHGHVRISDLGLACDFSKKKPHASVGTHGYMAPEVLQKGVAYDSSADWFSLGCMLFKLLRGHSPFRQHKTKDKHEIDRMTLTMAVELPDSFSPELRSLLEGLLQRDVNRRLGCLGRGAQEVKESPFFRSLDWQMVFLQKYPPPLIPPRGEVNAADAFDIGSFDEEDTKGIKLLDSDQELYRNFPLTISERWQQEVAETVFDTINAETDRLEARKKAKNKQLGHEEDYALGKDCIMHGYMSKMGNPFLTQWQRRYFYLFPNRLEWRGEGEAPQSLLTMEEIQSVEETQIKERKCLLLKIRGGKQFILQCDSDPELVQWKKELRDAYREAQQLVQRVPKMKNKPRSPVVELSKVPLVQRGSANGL
Test [10] addresses Beta-2 adrenergic receptor (Homo sapiens) (UniProt P07550). Nature of the test: beta2AR agonists driving receptor internalization, pilot screen, cell-based, FAP fluorogen, flow cytometry, validation set (AID 504459;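 active = percent response above 42, roughly 3 SD of non-fluorescent test compounds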;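 also: agonist-driven loss of surface beta2AR via internalization measured by FAP dye flow cytometry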). The following applies: Am2.2-beta2AR cells, FAP surface receptor flow cytometry; at 10 µM; stronger effect = higher value.
Test [11] concerns the target AP-2 complex subunit beta (Homo sapiens) (UniProt P63010). In words: inhibitors of arrestin peptide binding to AP2, pilot screen, biochemical, validation set, GST-AP2 beads, flow cytometry (AID 504541;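 active = inhibition above 54%, about 3 SD of non-fluorescent compounds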;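 also: AP2 carries R879A mutation and is captured from E. coli lysate; bead-bound FITC arrestin peptide fluorescence measuring arrestin peptide binding to AP2; 0% = DMSO wells and 100% = excess unlabeled arrestin peptide control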). The note with it: FITC arrestin peptide, at 10 µM, stronger effect = higher value, AP2 beta2 appendage fragment, R879A mutant.
A short description of test [12]: yeast V-ATPase proton transport modulators, S. cerevisiae, pHLuorin, HTS validation (AID 504600; in the data active = response above about 15%;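 also: plate controls were DMSO for no effect and reference compound for full effect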). The note with it: S. cerevisiae pHLuorin cytosolic pH, at 10 µM, stronger effect = higher value.
Test [13] has as its system anti-desmoglein-3 scFv antibody binding to human DSG3. In words: inhibitors of anti-DSG3 scFv binding to DSG3, pilot screen, biochemical, validation compound set, bead-based, flow cytometry (AID 588368).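 Also: signal is the median channel fluorescence of bead-bound GFP antibody.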 The following applies: Protein G beads, DSG3-Fc, scFv-GFP binding, at 10 µM, stronger effect = lower value.
The nature of test [14]: inhibitors of fungal efflux pumps CDR1, CDR2, MDR1, pilot screen, validation compound set, multiplex, phenotypic (AID 588506;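 active = efflux inhibition above 0.42, the validation set average plus 4 SD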;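 also: Nile Red retained in cells so higher fluorescence means more efflux inhibition; 0 = negative control wells and 1 = enniatin B 25 µM full block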). The note with it: S. cerevisiae pump-expressing triplex, Nile Red efflux flow cytometry; at 10 µM; stronger effect = higher value; the pumps come from Candida albicans.
The target of test [15] is ATP-binding cassette sub-family B member 6 (Homo sapiens) (UniProt Q9NP58). In words: ABCB6 transporter inhibitors, pilot screen, K562-ABCB6 cells, flow cytometry, validation set (AID 588550;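 active = inhibition above the screen-wide mean plus 3 SD, about 51%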;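 also: 0% = DMSO wells and 100% = benzethonium chloride 70 µM positive control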). The note with it: K562-ABCB6 porphyrin accumulation, 1 h, at 10 µM, stronger effect = higher value.
Sequence of ATP-binding cassette sub-family B member 6 (Homo sapiens) (Q9NP58 whole entry, looked up): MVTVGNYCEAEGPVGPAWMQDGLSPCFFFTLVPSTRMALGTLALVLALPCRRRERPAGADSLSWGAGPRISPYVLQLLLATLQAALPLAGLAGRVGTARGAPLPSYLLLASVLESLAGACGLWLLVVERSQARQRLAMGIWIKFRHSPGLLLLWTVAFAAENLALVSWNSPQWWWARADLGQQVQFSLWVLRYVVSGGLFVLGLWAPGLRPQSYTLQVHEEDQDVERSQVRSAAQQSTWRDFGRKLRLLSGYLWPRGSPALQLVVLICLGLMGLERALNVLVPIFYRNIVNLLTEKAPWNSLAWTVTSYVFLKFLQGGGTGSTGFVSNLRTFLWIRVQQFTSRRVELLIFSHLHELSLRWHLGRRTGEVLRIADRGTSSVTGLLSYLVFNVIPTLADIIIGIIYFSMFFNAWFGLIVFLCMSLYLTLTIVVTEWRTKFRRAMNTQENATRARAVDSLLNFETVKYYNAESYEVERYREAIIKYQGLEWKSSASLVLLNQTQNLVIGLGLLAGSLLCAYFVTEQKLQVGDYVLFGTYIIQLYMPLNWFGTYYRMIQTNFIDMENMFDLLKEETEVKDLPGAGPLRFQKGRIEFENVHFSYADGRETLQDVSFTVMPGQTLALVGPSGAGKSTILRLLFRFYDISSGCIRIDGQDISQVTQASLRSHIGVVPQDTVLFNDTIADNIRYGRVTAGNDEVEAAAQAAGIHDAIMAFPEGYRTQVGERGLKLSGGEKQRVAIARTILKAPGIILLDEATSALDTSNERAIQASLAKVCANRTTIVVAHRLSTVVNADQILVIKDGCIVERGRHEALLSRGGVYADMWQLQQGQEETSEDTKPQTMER
A short description of test [16]: promoters of myeloid differentiation in arrested cells, primary screen, cell-based, GFP/MAC1 double positive, flow cytometry, validation set (AID 588685;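 active = differentiation response of at least 50%, scaled between solvent and reference control, from cells with both markers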;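 also: compound exposure lasts four days before antibody staining and flow analysis; 0% = DMSO wells and 100% = 5 µM fulvestrant positive control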). The note with it: ER-HoxA9 marrow cells, stronger effect = higher value, normalized: vehicle 0, fulvestrant 100.

Sequence of Beta-2 adrenergic receptor (Homo sapiens) (P07550 whole entry, looked up): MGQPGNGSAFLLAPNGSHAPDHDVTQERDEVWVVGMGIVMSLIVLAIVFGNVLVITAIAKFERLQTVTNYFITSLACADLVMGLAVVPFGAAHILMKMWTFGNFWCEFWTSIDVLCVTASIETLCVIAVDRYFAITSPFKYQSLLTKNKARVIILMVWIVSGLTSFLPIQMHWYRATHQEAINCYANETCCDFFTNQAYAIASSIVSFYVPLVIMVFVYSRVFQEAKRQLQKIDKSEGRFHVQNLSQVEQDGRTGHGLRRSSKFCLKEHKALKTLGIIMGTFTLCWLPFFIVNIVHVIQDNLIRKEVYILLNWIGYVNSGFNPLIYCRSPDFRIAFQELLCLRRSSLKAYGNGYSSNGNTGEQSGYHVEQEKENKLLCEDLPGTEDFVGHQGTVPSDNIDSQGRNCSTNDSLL
Sequence of AP-2 complex subunit beta (Homo sapiens) (P63010 whole entry, looked up, the tested form may be a part, one chain of several): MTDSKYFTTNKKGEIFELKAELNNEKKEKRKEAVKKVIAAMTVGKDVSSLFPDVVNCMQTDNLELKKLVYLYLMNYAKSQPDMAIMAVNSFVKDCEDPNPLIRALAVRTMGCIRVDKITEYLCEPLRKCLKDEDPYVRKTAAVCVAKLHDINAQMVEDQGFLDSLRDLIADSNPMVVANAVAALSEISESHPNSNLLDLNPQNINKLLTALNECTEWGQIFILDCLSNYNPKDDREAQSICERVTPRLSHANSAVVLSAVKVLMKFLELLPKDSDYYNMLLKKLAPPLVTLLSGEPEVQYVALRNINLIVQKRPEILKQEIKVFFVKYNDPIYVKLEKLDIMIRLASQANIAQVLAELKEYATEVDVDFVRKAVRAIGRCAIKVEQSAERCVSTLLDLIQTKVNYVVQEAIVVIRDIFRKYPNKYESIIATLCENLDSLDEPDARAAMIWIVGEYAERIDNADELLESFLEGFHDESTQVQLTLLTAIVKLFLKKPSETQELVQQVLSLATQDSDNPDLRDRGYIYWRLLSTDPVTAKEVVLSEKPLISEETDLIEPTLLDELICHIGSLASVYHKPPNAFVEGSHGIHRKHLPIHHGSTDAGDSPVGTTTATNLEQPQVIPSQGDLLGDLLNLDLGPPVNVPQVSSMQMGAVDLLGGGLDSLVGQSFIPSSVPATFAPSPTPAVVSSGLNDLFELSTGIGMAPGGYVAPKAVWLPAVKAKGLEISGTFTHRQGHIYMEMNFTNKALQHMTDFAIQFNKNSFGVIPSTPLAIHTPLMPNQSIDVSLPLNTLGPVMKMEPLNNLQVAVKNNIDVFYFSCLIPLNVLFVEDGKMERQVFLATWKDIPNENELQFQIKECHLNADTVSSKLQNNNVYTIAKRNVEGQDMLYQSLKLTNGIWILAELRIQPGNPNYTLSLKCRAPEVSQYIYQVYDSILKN

Consider `Cn1cc(/C=C/C(=O)c2ccccc2)c2ccccc21`, for which the percent of DMSO control GFP in [1] was 98% (inactive). Also, the GFP response vs DMSO in test [2] was 107% (inactive); in [4], 133% (inactive). The percent response of DMSO control in [3] is 87.2% (inactive). Also, the GFP response, % of DMSO in [5] was 89.7% (inactive). Further, the double positive events in test [6] was found to be 58.1%. The vesicle binding response in test [6] is 230% (inactive). The inhibition – broadly, the drop in the measured response relative to a control, in per cent – is -1.79% (inactive) in test [7], 4.67% (inactive) in [11] and 4% (inactive) in test [15]. Besides, the superoxide response (% of plate) in test [8] was 102% (inactive). In test [9], the aptamer binding inhibition was 1% (inactive). Besides, the response was 32.6% (inactive) in test [10] and -2% (inactive) in test [12]. In test [13], the binding (% of control) was 101% (inactive). Also, the efflux inhibition (fraction of control) in test [14] was -0.1 (inactive). Moreover, the differentiation response in test [16] was -10.4% (inactive).

With `CC(=O)N1CCN(c2ccc(NC(=O)/C=C/c3ccccc3)cc2)CC1`, the percent of DMSO control GFP in test [1] was 103% (inactive). In addition, the values for the GFP response vs DMSO in test [2] and in [4] were 98.7% (inactive) and 100% (inactive), respectively. The percent response of DMSO control in test [3] was 105% (inactive). For the same compound, in [5], the GFP response, % of DMSO was 108% (inactive). For the same compound, the double positive events in test [6] was determined as 63.1%. Also, in test [6], the vesicle binding response was 168% (inactive). For the same compound, the inhibition is 2.93% (inactive) in test [7], -6.59% (inactive) in test [11] and -1% (inactive) in test [15]. Moreover, the superoxide response (% of plate) in test [8] is 76% (inactive). In addition, the aptamer binding inhibition in [9] was -3% (inactive). The response was 3.43% (inactive) in [10] and 3.19% (inactive) in test [12]. Also, in [13], the binding (% of control) was 107% (inactive). In addition, the efflux inhibition (fraction of control) in test [14] was 0.39 (inactive). Also, the differentiation response in test [16] is -11.9% (inactive).

In the case of `c1ccc(Nc2cccc3c(Nc4ccccc4)cccc23)cc1`, the percent of DMSO control GFP in [1] is 104% (inactive). Moreover, the GFP response vs DMSO was 107% (inactive) in [2] and 88.7% (inactive) in test [4]. For the same compound, the percent response of DMSO control in test [3] is 105% (inactive). Further, the GFP response, % of DMSO in [5] is 97.8% (inactive). The double positive events in [6] turned out to be 62%. In test [6], the vesicle binding response is 284% (inactive). Moreover, the values for the inhibition in [7], in test [11] and in [15] were -28.5% (inactive), 21.9% (inactive) and -26% (inactive), respectively. In test [8], the superoxide response (% of plate) was 98.3% (inactive). Moreover, the aptamer binding inhibition in test [9] is 1% (inactive). Besides, the values for the response in test [10] and in [12] were 6.03% (inactive) and 0.51% (inactive), respectively. For the same compound, the binding (% of control) in test [13] is 91.6% (inactive). The efflux inhibition (fraction of control) in test [14] is 0.18 (inactive). Moreover, the differentiation response in test [16] is 14.9% (inactive).

For `CC(=O)N1c2ccccc2C(C)=CC1(C)C`, the percent of DMSO control GFP in test [1] was 101% (inactive). Further, the GFP response vs DMSO is 107% (inactive) in test [2] and 104% (inactive) in test [4]. The percent response of DMSO control in [3] was 98.3% (inactive). For the same compound, the GFP response, % of DMSO in test [5] was 125% (inactive). In [6], this compound showed a double positive events of 64.4%. Besides, in test [6], the vesicle binding response was 199% (inactive). Further, the figures for the inhibition in [7], in test [11] and in test [15] were -17.3% (inactive), -16.5% (inactive) and 2% (inactive), respectively. The superoxide response (% of plate) in test [8] is 112% (inactive). Besides, the aptamer binding inhibition in test [9] is 2% (inactive). For the same compound, the response in test [10] was -23.5% (inactive); in [12], -0.45% (inactive). For the same compound, the binding (% of control) in test [13] is 109% (inactive). Moreover, in test [14], the efflux inhibition (fraction of control) is -0.04 (inactive). In addition, the differentiation response in test [16] is -1.05% (inactive).

With `Cc1ccnc2c1NC(=O)c1cccnc1N2C1CC1`, the percent of DMSO control GFP in [1] is 102% (inactive). The GFP response vs DMSO was 98.3% (inactive) in test [2] and 98% (inactive) in test [4]. The percent response of DMSO control in test [3] is 115% (inactive). In addition, the GFP response, % of DMSO in test [5] was 99.4% (inactive). The same compound had a double positive events in test [6] of 66.5%. For the same compound, the vesicle binding response in [6] was 295% (inactive). For the same compound, the inhibition in test [7] was 2.66% (inactive); in test [11], -5.17% (inactive); in [15], 2% (inactive). Also, the superoxide response (% of plate) in test [8] is 108% (inactive). Further, in [9], the aptamer binding inhibition is 4% (inactive). The values for the response in test [10] and in test [12] were -1.22% (inactive) and 0.42% (inactive), respectively. Further, the binding (% of control) in test [13] is 99.2% (inactive). The efflux inhibition (fraction of control) in [14] was -0.17 (inactive). Besides, the differentiation response in [16] is 2.2% (inactive).
